CHO-K1 Ca antag – nonselective inhibitor or artifact in parental CHO-K1 cells; actives 0.6% (n = 360,000); ATP-induced calcium, Fluo-8 fluorescence; inhibition, % at 3 µM;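 active = inhibition above a per-plate cutoff, the plate's mean sample inhibition plus 3 SD, cut at about 24% in these data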;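 note: 0% = DMSO plus EC80 ATP and 100% = DMSO alone without ATP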
M1 ag parental – counter-screen for M1 agonists: effect in parental CHO-K1 cells. actives 0.48% (n = 360,000). activation, % at 3 µM. AID 602248, 2012. Fluo-8 calcium fluorescence; scaled to maximal ATP response, vehicle zero; in the data active = activation above about 15%;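 note: untransfected CHO-K1 host cells lacking M1 receptor as counterscreen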
M1 PAM parental – nonselective calcium activators in parental CHO-K1 cells, primary screen, counter-screen for M1 PAM project, cell-based, Fluo-8 calcium fluorescence, full deck, 1536-well | ATP EC20; 0% at ATP EC20, 100% at ATP max | activation, % at 3 µM | actives 0.02% (n = 360,000) | AID 602247, 2012;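 active = activation above the run cutoff, the mean activation of all test compounds plus 3 SD, cut at about 40% in these data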;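 note: peak over basal fluorescence ratio in a 140 s read after ATP addition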
CHRM1 agonist – human M1 muscarinic receptor agonists, primary screen, Fluo-8 calcium fluorescence, CHO-K1 cells, HTS | actives 0.33% (n = 360,000) | AID 588814, 2011 | Muscarinic acetylcholine receptor M1 (Homo sapiens), P11229 | CHO-K1 hM1, agonist mode; 0% DMSO, 100% acetylcholine EC100 | activation, % at 3 µM;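 active = activation above the run's mean compound activation plus 3 SD, cut at about 16% in these data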;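 note: peak over basal fluorescence ratio within a 140 s kinetic read after compound addition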
Target sequence (P11229 whole entry, looked up): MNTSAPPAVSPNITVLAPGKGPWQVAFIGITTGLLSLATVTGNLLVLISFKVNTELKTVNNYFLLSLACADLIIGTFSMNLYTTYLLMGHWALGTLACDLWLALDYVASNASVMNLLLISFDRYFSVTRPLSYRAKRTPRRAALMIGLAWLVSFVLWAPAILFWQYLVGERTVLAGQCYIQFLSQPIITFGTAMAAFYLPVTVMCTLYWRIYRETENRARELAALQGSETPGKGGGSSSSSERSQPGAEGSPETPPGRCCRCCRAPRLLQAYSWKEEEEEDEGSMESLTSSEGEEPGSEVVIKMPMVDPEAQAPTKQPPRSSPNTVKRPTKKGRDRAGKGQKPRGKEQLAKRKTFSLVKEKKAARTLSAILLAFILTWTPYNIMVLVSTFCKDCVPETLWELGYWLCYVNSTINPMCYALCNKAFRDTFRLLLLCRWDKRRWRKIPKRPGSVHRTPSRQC
CHRM1 antagonist – human M1 muscarinic receptor antagonists, primary screen, CHO-K1 cells, Fluo-8 calcium fluorescence, 1536-well. CHO-K1 hM1, ACh EC80 antagonist. inhibition, % at 3 µM. actives 1.3% (n = 360,000). AID 588852, 2011;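 active = percent inhibition above its own plate's cutoff, namely the mean of that plate's compound wells plus 3 SD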;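 note: peak over basal fluorescence ratio during 140 s after agonist addition; 0% = ACh EC80 plus DMSO and 100% = DMSO alone without agonist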
M1 PAM – human M1 muscarinic receptor positive allosteric modulators, primary screen, CHO-K1 cells, Fluo-8 calcium fluorescence, 1536-well | AID 588819, 2011 | actives 0.088% (n = 360,000) | activation, % at 3 µM | CHO-K1 hM1, ACh EC20; 0% = ACh EC20, 100% = maximal ACh | Muscarinic acetylcholine receptor M1 (Homo sapiens), P11229; in the data active = activation above about 19%, passing the limit was not always enough
* marks the source's active call; other numbers are inactive results. Most compounds without a hit are left out; they make up all but 2.3% or so of the library.

For O=C(CN1CCN(c2ccccc2O)CC1)Nc1ccccc1C(=O)NCCc1ccccc1 the results were CHO-K1 Ca antag 3.1, M1 ag parental 7.0, M1 PAM parental -3.4, CHRM1 agonist -2.4, CHRM1 antagonist 29.1 and M1 PAM -12.0.
COC(=O)c1c(C)[nH]c(C(=O)C(C)OC(=O)c2cc(C)oc2C)c1C (stereo not drawn) was read as CHO-K1 Ca antag 10.8, M1 ag parental 7.1, M1 PAM parental -24.8, CHRM1 agonist -0.6, CHRM1 antagonist 28.0* and M1 PAM -16.5.
For COc1cc2c(cc1OC)C(C)N(CC(=O)Nc1ccc(S(=O)(=O)N3CCCC3)cc1)CC2 (stereo not drawn) the results were CHO-K1 Ca antag -12.2, M1 ag parental 4.2, M1 PAM parental 1.6, CHRM1 agonist -2.6, CHRM1 antagonist 57.7* and M1 PAM -24.6.
`COc1ccc(NC(=O)CN2C(=O)NC(C)(c3ccccc3)C2=O)cc1Cl` (stereo not drawn) gave CHO-K1 Ca antag -8.9, M1 ag parental 3.7, M1 PAM parental 14.4, CHRM1 agonist 1.4, CHRM1 antagonist -3.7 and M1 PAM 3.1.
For CN1\C(=C/C=C/C=C/C=[N+](C)C)C(C)(C)c2ccccc21 the results were CHO-K1 Ca antag 14.2, M1 ag parental 25.7*, M1 PAM parental -4.4, CHRM1 agonist 52.6*, CHRM1 antagonist 47.0* and M1 PAM -20.1.
Screening COC(=O)c1cc(Br)ccc1NC(=O)Nc1ccccc1 returned CHO-K1 Ca antag -16.5, M1 ag parental 2.2, M1 PAM parental 19.0, CHRM1 agonist -2.8, CHRM1 antagonist -2.7 and M1 PAM 5.9.
For CC(=O)C1=C(O)C(=O)N(Cc2ccccc2)C1c1ccco1 (stereo not drawn) the results were CHO-K1 Ca antag 4.5, M1 ag parental 0.1, M1 PAM parental 15.3, CHRM1 agonist -4.8, CHRM1 antagonist 1.0 and M1 PAM -0.1.
For COc1ccc(CN(C)CC(O)COC(c2ccccc2)c2ccccc2)c(OC)c1OC (stereo not drawn) the results were CHO-K1 Ca antag -3.4, M1 ag parental 27.8*, M1 PAM parental 0.0, CHRM1 agonist -9.9, CHRM1 antagonist 20.3 and M1 PAM -22.6.
Screening Cc1ccc(-n2nnnc2CNC(=O)c2ccc(Br)o2)cc1C returned CHO-K1 Ca antag -15.3, M1 ag parental 0.5, M1 PAM parental 4.8, CHRM1 agonist -3.4, CHRM1 antagonist -3.3 and M1 PAM 2.6.
For CCc1nc(OCC(=O)c2ccccc2)c(C#N)c2c1COC(C)(C)C2 the results were CHO-K1 Ca antag 25.0*, M1 ag parental 1.4, M1 PAM parental -7.2, CHRM1 agonist -3.7, CHRM1 antagonist 5.6 and M1 PAM -4.4.
For COC(/C(=N/O)c1ccc(Cl)cc1)c1ccccc1 (stereo not drawn) the results were CHO-K1 Ca antag 31.2*, M1 ag parental 9.3, M1 PAM parental -17.4, CHRM1 agonist -6.3, CHRM1 antagonist 47.3* and M1 PAM -20.0.
Screening CC(C)CC(NS(=O)(=O)OCC(Cl)(Cl)Cl)c1ccccc1 (stereo not drawn) returned CHO-K1 Ca antag -2.0, M1 ag parental -0.9, M1 PAM parental -4.5, CHRM1 agonist -6.7, CHRM1 antagonist 34.6* and M1 PAM -21.4.
COc1ccccc1NC(=O)c1cc2cc(Br)ccc2cc1O was read as CHO-K1 Ca antag 28.6*, M1 ag parental 15.3*, M1 PAM parental -9.2, CHRM1 agonist -2.8, CHRM1 antagonist 31.6 and M1 PAM -15.9.
Screening CCOC(=O)C1CCCN(C(=O)c2ccc(-c3ccccc3Cl)o2)C1 (stereo not drawn) returned CHO-K1 Ca antag -1.2, M1 ag parental 0.9, M1 PAM parental 11.8, CHRM1 agonist 4.7, CHRM1 antagonist -8.1 and M1 PAM 2.2.
For CN(C)c1ccc(/C=N/N=C(N)N)cc1[N+](=O)[O-] the results were CHO-K1 Ca antag -4.6, M1 ag parental -0.2, M1 PAM parental 26.2, CHRM1 agonist -12.8, CHRM1 antagonist -11.4 and M1 PAM 6.7.

Screens: PubChem, The Scripps Research Institute Molecular Screening Center
